What was measured:
Experiment in all cases: PBM binding z-score (relative to random genomic background probes); higher = stronger binding; sequences stand for … in GC…GCGATTGACAGCGTAGAATGAAGG
[1] = tested on: FXR:RXRa (NR concentration 270 nM, RXRa partner concentration 90 nM)
Outline: (§1)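 Ligand-free nuclear receptor dimers were bound for 1 h to custom Agilent 4×180K protein-binding microarrays. Detection used antibodies against each partner (one per run). Binding z-scores rest on regression-normalized fluorescence, with random background probes as the reference.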

[2] = tested on: LXRa:RXRa (NR concentration 270 nM, RXRa partner concentration 90 nM)
Outline: as §1

[3] = tested on: LXRa homodimer (NR concentration 270 nM)
Outline: as §1

[4] = tested on: LXRb:RXRa (NR concentration 270 nM, RXRa partner concentration 90 nM)
Outline: as §1

[5] = tested on: LXRb homodimer (NR concentration 270 nM)
Outline: as §1

[6] = tested on: PPARa:RXRa (NR concentration 270 nM, RXRa partner concentration 90 nM)
Outline: as §1

[7] = tested on: PPARg:RXRa (NR concentration 180 nM, RXRa partner concentration 90 nM)
Outline: as §1

[8] = tested on: PPARg:RXRa 270nM:90nM, anti-RXR (NR concentration 270 nM, RXRa partner concentration 90 nM)
Outline: as §1

[9] = tested on: PPARg:RXRa 30nM:10nM, anti-RXR (NR concentration 30 nM, RXRa partner concentration 10 nM)
Outline: as §1

[10] = tested on: PPARg:RXRa 90nM:30nM, anti-RXR (NR concentration 90 nM, RXRa partner concentration 30 nM)
Outline: as §1

[11] = tested on: PPARg:RXRa DBDmut IVT, anti-RXR (DBD mutation: RXRa K156A/R161A, NR concentration 270 nM, RXRa partner concentration 90 nM)
Outline: as §1

[12] = tested on: PPARg:RXRa IVT, anti-PPARg (NR concentration 270 nM, RXRa partner concentration 90 nM)
Outline: as §1

[13] = tested on: PPARg DBDmut:RXRa IVT, anti-PPARg (DBD mutation: PPARg1 K132A/R137A, NR concentration 270 nM, RXRa partner concentration 90 nM)
Outline: as §1

[14] = tested on: PPARg DBDmut IVT, anti-PPARg (DBD mutation: PPARg1 K132A/R137A, NR concentration 270 nM)
Outline: as §1

[15] = tested on: PPARg homodimer (NR concentration 180 nM)
Outline: as §1

[16] = tested on: PXR:RXRa (NR concentration 270 nM, RXRa partner concentration 90 nM)
Outline: as §1

[17] = tested on: PXR homodimer (NR concentration 270 nM)
Outline: as §1

[18] = tested on: RARa:RXR (NR concentration 270 nM, RXRa partner concentration 90 nM)
Outline: as §1

[19] = tested on: RARa homodimer (NR concentration 270 nM)
Outline: as §1

[20] = tested on: RARb:RXRa (NR concentration 270 nM, RXRa partner concentration 90 nM)
Outline: as §1

Sequence | PBM binding z-score [1] | PBM binding z-score [2] | PBM binding z-score [3] | PBM binding z-score [4] | PBM binding z-score [5] | PBM binding z-score [6] | PBM binding z-score [7] | PBM binding z-score [8] | PBM binding z-score [9] | PBM binding z-score [10] | PBM binding z-score [11] | PBM binding z-score [12] | PBM binding z-score [13] | PBM binding z-score [14] | PBM binding z-score [15] | PBM binding z-score [16] | PBM binding z-score [17] | PBM binding z-score [18] | PBM binding z-score [19] | PBM binding z-score [20]
TCGAGTAGGTTACCAATGGGCCATTCAGCTTTCT | 0.506 | 1.7 | -0.585 | 0.464 | -1.18 | 1.09 | 0.383 | 1.13 | 0.927 | 1.04 | 3.13 | 2.59 | -1.01 | -0.848 | -0.318 | 0.108 | -0.851 | 0.175 | -0.737 | 0.862
AGAATGAGGTTATTATGATCAGGGAATTGCGGTC | 1.62 | 1.46 | 0.202 | 1.16 | 0.134 | 2.71 | 1.93 | 1.96 | 0.795 | 1.48 | 3.67 | 2.89 | 1.32 | 0.834 | 0.53 | 1.11 | 0.371 | 1.34 | 0.69 | 1.24
GCGGCTGGGGCAAAGCAGGTTACCATAAGGTTGG | 0.63 | 0.104 | -0.673 | 0.159 | -0.912 | 0.636 | 0.139 | -0.304 | -0.825 | -0.577 | 0.344 | 0.597 | -2.01 | -1.49 | -0.191 | 0.338 | -0.584 | 0.776 | -1.18 | 1.07
TCGAGTGGGTTACCAATGGGGCATTCAGCTTTCT | -1.28 | 0.53 | -0.905 | 0.75 | -0.956 | 0.859 | -0.273 | 0.677 | 0.872 | 0.607 | 2.12 | 1.77 | -0.245 | -0.482 | -0.73 | -0.197 | -0.99 | -0.236 | -0.45 | 0.353

Reference: the supplement of paper PMC6555819
